About 79,000 compounds went through this panel and 15% of them were active in at least one assay; those are over-represented in the sample as a whole. The source made the active and inactive calls. Cut-off read from the data, not from the text of the source: active = growth inhibition above about 70%; inactive = the rest.
Key:
[1] = NCI Yeast Anticancer Drug Screen. Data for the rad52 strain (AID 147);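 note: 0% = growth of vehicle-treated control cultures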; details: S. cerevisiae rad52 mutant growth inhibition, hits give high values
Method in brief: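 Screen used a yeast mutant impaired in DNA repair. After compound exposure, growth was measured. Values reflect inhibition compared with vehicle-treated cells.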

[2] = NCI Yeast Anticancer Drug Screen. Data for the wt1 strain (AID 149);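 note: 0% = growth of vehicle-treated wt1 cultures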; details: S. cerevisiae wt1 strain (SPY 50644) growth inhibition, hits give high values
Method in brief: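 Measured: growth of wt1 yeast under compound versus vehicle treatment, reported as inhibition.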

[3] = NCI Yeast Anticancer Drug Screen. Data for the rad50EPP+ strain (AID 151);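 note: 0% = growth of vehicle-treated control cultures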; details: S. cerevisiae rad50 mutant strain, hits give high values
Method in brief: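 Exposing the rad50EPP+ strain to each compound, growth was compared with vehicle-only cultures to give inhibition.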

[4] = NCI Yeast Anticancer Drug Screen. Data for the mgt1 strain (AID 153); details: S. cerevisiae mgt1 mutant growth inhibition, hits give high values
Method in brief: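 Genetically defined yeast (mgt1) treated with compound; inhibition of growth expressed against vehicle-treated controls.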

[5] = NCI Yeast Anticancer Drug Screen. Data for the rad50 strain (AID 155);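 note: 0% = growth of vehicle-only cultures of the same strain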; details: S. cerevisiae rad50 strain growth inhibition, hits give high values
Method in brief: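 Growth of the mutant yeast was measured after compound exposure and referenced to vehicle-treated cultures.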

[6] = NCI Yeast Anticancer Drug Screen. Data for the mec2-1 strain (AID 157); details: S. cerevisiae mec2-1 strain, hits give high values
Method in brief: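 Readout is yeast growth inhibition, normalised to vehicle-treated controls, in the mec2-1 strain exposed to compound.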

[7] = NCI Yeast Anticancer Drug Screen. Data for the rad14 strain (AID 159);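 note: 0% = growth of vehicle-treated control cultures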; details: S. cerevisiae rad14 strain growth inhibition, hits give high values
Method in brief: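 Here, inhibition of yeast growth was measured after compound exposure, using a strain with a genetic defect in DNA damage repair and vehicle-treated cultures as the reference.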

[8] = NCI Yeast Anticancer Drug Screen. Data for the sgs1 mgt1 strain (AID 161);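 note: 0% = growth of cultures given vehicle only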; details: S. cerevisiae sgs1 mgt1 strain, hits give high values
Method in brief: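 Yeast cells carrying a defined DNA-repair defect were exposed to test compounds. Growth inhibition was measured relative to vehicle-treated controls.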

[9] = NCI Yeast Anticancer Drug Screen. Data for the CLN2oe strain (AID 163);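 note: 0% = growth of vehicle-only control cultures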; details: S. cerevisiae CLN2oe strain, hits give high values
Method in brief: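 Values reflect how much compound exposure reduced yeast growth, referenced to vehicle-exposed cells. Assay organism is a strain with a defined genetic change affecting cell-cycle control.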

[10] = NCI Yeast Anticancer Drug Screen. Data for the cln2 rad14 strain (AID 165);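 note: 0% = growth equal to vehicle treated cultures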; details: S. cerevisiae cln2 rad14 strain, hits give high values
Method in brief: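 Relative to vehicle controls, growth inhibition of compound-treated cln2 rad14 yeast was recorded.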

[11] = NCI Yeast Anticancer Drug Screen. Data for the bub3 strain (AID 167); details: S. cerevisiae bub3 mutant strain, hits give high values
Method in brief: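 Whole-cell yeast assay. The mutant strain was incubated with compounds, and growth inhibition was determined by comparison with vehicle-treated cells.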

[12] = NCI Yeast Anticancer Drug Screen. Data for the mlh1 strain (AID 171);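 note: 0% = growth of vehicle-treated control cultures of the same strain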; details: S. cerevisiae mlh1 strain growth inhibition, hits give high values
Method in brief: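 Steps: expose the defined-mutant yeast strain to compound; expose a parallel culture to vehicle; measure growth; express compound effect as inhibition relative to the vehicle culture.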

[13] = NCI Yeast Anticancer Drug Screen. Data for the sgs1 strain (AID 173);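 note: 0% = growth of vehicle-only control cultures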; details: S. cerevisiae sgs1 mutant, hits give high values
Method in brief: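 Treat defined-mutant yeast with compound; measure growth; calculate inhibition relative to vehicle-treated cells.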

[14] = NCI Yeast Anticancer Drug Screen. Data for the mlh1 rad18 strain (AID 175); details: S. cerevisiae mlh1 rad18 strain growth inhibition, hits give high values
Method in brief: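 Test agents were incubated with a yeast strain of defined genotype (DNA damage repair defect). Inhibition of growth was derived by comparison with vehicle-exposed cultures.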

[15] = NCI Yeast Anticancer Drug Screen. Data for the rad18 strain (AID 177); details: S. cerevisiae rad18 mutant growth inhibition, hits give high values
Method in brief: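 A genetically defined yeast mutant impaired in DNA damage repair was treated with test compounds, then its growth was measured against cultures receiving vehicle alone.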

[16] = at 5.0 µM (retest, dose inferred, filed as 0.5)
[17] = at 50.0 µM (retest, dose inferred, filed as 5.0)

Measured: growth inhibition

Oc1ccc(-c2nc(-c3ccc(F)cc3)c(-c3ccc4ccccc4n3)[nH]2)cc1
inactive: [1]; at 1.2 µM -48% | [1]; at 3.7 µM -41% | [2]; at 1.2 µM -60% | [2]; at 3.7 µM -54% | [2]; at 11.0 µM 64% | [2]; at 33.0 µM 18% | [3]; at 1.2 µM -43% | [3]; at 3.7 µM -37% | [3]; at 11.0 µM -26% | [3]; at 33.0 µM -16% | [3]; at 100.0 µM -18% | [4]; at 1.2 µM -28% | [4]; at 3.7 µM -31% | [5]; at 1.2 µM -31% | [5]; at 3.7 µM -44% | [5]; [16] 19% | [5]; [17] 54% | [6]; at 1.2 µM -40% | [6]; at 3.7 µM -27% | [6]; [16] 16% | [6]; at 11.0 µM 69% | [6]; [17] 63% | [7]; at 1.2 µM -51% | [7]; at 3.7 µM -49% | [7]; at 11.0 µM -6% | [8]; [16] 0% | [8]; [17] -41% | [9]; at 1.2 µM -5% | [9]; at 3.7 µM -8% | [10]; [16] 13% | [10]; [17] -33% | [11]; at 1.2 µM -32% | [11]; at 3.7 µM -20% | [11]; [16] 5% | [11]; [17] -31% | [12]; at 1.2 µM -44% | [12]; at 3.7 µM -37% | [12]; at 11.0 µM 36% | [13]; at 1.2 µM -34% | [13]; at 3.7 µM -38% | [14]; [16] 27% | [15]; at 1.2 µM -28% | [15]; at 3.7 µM -36%
active: [1]; at 11.0 µM 85% | [1]; at 33.0 µM 96% | [1]; at 100.0 µM 88% | [2]; at 100.0 µM 94% | [4]; at 11.0 µM 81% | [4]; at 33.0 µM 97% | [4]; at 100.0 µM 92% | [5]; at 11.0 µM 76% | [5]; at 33.0 µM 97% | [5]; at 50.0 µM 90.5% | [5]; at 100.0 µM 94% | [6]; at 33.0 µM 98% | [6]; at 50.0 µM 93% | [6]; at 100.0 µM 96% | [7]; at 33.0 µM 94% | [7]; at 100.0 µM 91% | [8]; at 50.0 µM 92.2% | [9]; at 11.0 µM 93% | [9]; at 33.0 µM 98% | [9]; at 100.0 µM 94% | [10]; at 50.0 µM 90.6% | [11]; at 11.0 µM 96% | [11]; at 33.0 µM 98% | [11]; at 50.0 µM 91.8% | [11]; at 100.0 µM 90% | [12]; at 33.0 µM 98% | [12]; at 100.0 µM 94% | [13]; at 11.0 µM 97% | [13]; at 33.0 µM 98% | [13]; at 100.0 µM 90% | [14]; [17] 70% | [14]; at 50.0 µM 85.8% | [15]; at 11.0 µM 96% | [15]; at 33.0 µM 97% | [15]; at 100.0 µM 94%

Reference: PubChem BioAssay (NCI)
